Results filed as inconclusive are left out. A number with no mark means an inactive call. Calls of active or inactive are those of the source. The call rests on the fitted dose curve.
On the % scale 0 is the no-effect control and ±100 the full control effect; potency means the concentration at half of the fitted maximal effect.

A short description of the test: qHTS assay to identify small molecule antagonists of the estrogen receptor alpha (ER-alpha) signaling pathway using the BG1 cell line (AID 743080).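 Further: BG1 cells stimulated with 17beta-estradiol alongside compound; nearly all actives have a fitted effect of over 25% in size.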 The settings on record: BG1Luc4E2 ERE-luciferase antagonist mode, luminescence; series mostly up to 70.3 µM; activity change, negative = inhibition: at the top concentration. An excerpt: National Center for Advancing Translational Sciences [NCATS]
NIH Chemical Genomics Center [NCGC]
U.S. Environmental Protection Agency [EPA]
National Institutes of Environmental Health Sciences [NIEHS]
National Toxicology Program [NTP]
U.S. Food and Drug Administration [FDA]
Estrogen receptor (ER), a nuclear hormone receptor, plays an important role in development, metabolic homeostasis and reproduction. Endocrine disrupting chemicals (EDCs) and their interactions with steroid hormone receptors like ER causes disruption of normal endocrine function. Therefore, it is important to understand the effect of environmental chemicals on the ER signaling pathway. To identify ER antagonists, BG1-Luc-4E2 cell line (provided by Dr. Michael Denison from University of California) has been used to screen the Tox21 10K compound library. BG1Luc4E2 cell line endogenously expresses full-length ER-alpha and is stably transfected with a plasmid containing four estrogen responsive elements (ERE) upstream of a luciferase reporter gene.
Tox21 Assay Protocol Summary:
BG1-Luc-4E2 cells were cultured in phenol red free assay medium containing 10% charcoal stripped FBS for 5 days before the assay was performed. The cells were dispensed at 4,000 cells/4 uL of assay medium per well into white wall/solid-bottom 1536-well plates using a Multidrop Combi (ThermoFisher Scientific, Waltham, MA) dispenser. The assay plates were incubated at a 37C and 5% CO2 for 24 h, and then 23 nL of compounds dissolved in DMSO, positive controls or DMSO only was transferred to the assay plate using a Pintool station (Kalypsys, San Diego, CA), followed by addition of 1 uL of 17beta-estradiol in assay medium using a Flying Reagent Dispenser (Aurora Discovery, San Diego, CA). After the plates were incubated at 37 C and 5% CO2 for 21.5 h, 1 uL of CellTiter-Fluor reagent (Promega, Madison, WI) of measuring cytotoxicity was added using Flying Reagent Dispenser (FRD) to each well. The assay plates were incubated at 37 C and 5% CO2 for additional 30 min and the fluorescence intensity was quantified by a ViewLux plate reader (PerkinElmer, Shelton, CT). For measuring luciferase reporter gene activity, 4 uL of ONE-Glo reagent (Promega) was added to each plate using an FRD and luminescence was quantified by a ViewLux plate reader after 30 min incubation at room temperature.
For `COC(=O)CS`, the “activity change, negative = inhibition” value is 9.07%. For the compound `Cc1ccco1`, the “activity change, negative = inhibition” value is 0.361%. On to `CN1CCCC(n2nc(Cc3ccc(Cl)cc3)c3ccccc3c2=O)CC1` (stereo not given), for which the “activity change, negative = inhibition” value was -8.48%.

As for `CC(CO)CO`, the “activity change, negative = inhibition” value was 1.8% [at 95 µM]. As to `O=C(O)CCC(=O)C(=O)O`, the Potency result is “inactive”. As for `CCOc1ccccc1O[C@H](c1ccccc1)[C@H]1CNCCO1`, the “activity change, negative = inhibition” value is -5.58%.

Regarding `Cc1cc2c(OCC(CNC(C)(C)C)OC(=O)c3ccccc3)cccc2[nH]1` (stereo not given), the “activity change, negative = inhibition” value was 13.1%. On to `CN1CCCC(CC2c3ccccc3Sc3ccccc32)C1` (stereo not given), for which the “activity change, negative = inhibition” value was 19.2% [at 32.5 µM]. Turning to `CCCCOc1ccc(OCCCN2CCOCC2)cc1`, the “activity change, negative = inhibition” value is 9.23% [at 32.5 µM]. Take `c1ccc(C[n+]2cccc3ccccc32)cc1`: the Potency was 61.1 µM (active). With `C/C=C/C=C/C=O`, the “activity change, negative = inhibition” value is 7.9%. The same measure, in the same setting: the figure for `CC(C)(C)C(=O)C(=O)O` is 1.93%; for `CCOC(=O)c1ccc(OCCN2C[C@H](O)[C@@H](O)[C@H](O)[C@H]2CO)cc1` it is 17.5%; for `CCCCCC[C@@H](O)C/C=C\CCCCCCCC(=O)OCC(O)CO` (stereo not given in full) it is 5.29%. With `Brc1cc(Br)c(Oc2cc(Br)c(Br)cc2Br)cc1Br`, the “activity change, negative = inhibition” value was -5.64%.

For the compound `CC(C)c1nc(CN(C)C(=O)N[C@H](C(=O)N[C@@H](Cc2ccccc2)C[C@H](O)[C@H](Cc2ccccc2)NC(=O)OCc2cncs2)C(C)C)cs1`, the Potency entry is “inactive”.

For the compound `C=C(C)CCCC(C)CCO` (stereo not given), the “activity change, negative = inhibition” value was 0.212%. Take `N#CCCN(CCO)CCO`: the “activity change, negative = inhibition” value is -14.1%.

Take `Nc1cccc2c1CN(C1CCC(=O)NC1=O)C2=O` (stereo not given): the “activity change, negative = inhibition” value is -9.64%. As to `COc1cc(C(=O)NC2CCN(C)CC2)ccc1Nc1ncc2c(n1)N(C1CCCC1)CC(F)(F)C(=O)N2C`, the Potency is 0.25 µM (active). Take `CC(C)(O)c1ccc(CNC(=O)c2cccnc2Oc2ccc3nonc3c2)cc1`: the “activity change, negative = inhibition” value was -13.6%. The same measure, in the same setting: the figure for `CCN(CC)CCNC(=O)COc1ccc(OC)cc1` is 2.72%; for `CC[N+](CC)(CCNC(=O)C(=O)NCC[N+](CC)(CC)Cc1ccccc1Cl)Cc1ccccc1Cl` it is 0.38%.

On to `CCCCN1CCCC1C(=O)Nc1c(C)cc(C)cc1C` (stereo not given), for which the “activity change, negative = inhibition” value was 6.02%. The same measure, in the same setting: next, `O=C(O)CCCCCCCCCCCBr`: 2.12%; `O=C(O)CCc1nc(-c2ccccc2)c(-c2ccccc2)o1`: 0%; `C=CC(C)(CCC=C(C)C)OC(=O)CC(C)C` (stereo not given): -1.99%. Still for that read-out and setting: next, `CCCC(C(=O)OCCN(CC)CC)(c1ccccc1)c1ccccc1`: -2.97%. Same read-out and setting: the figure for `C=C1CCC2CC1C2(C)C` (stereo not given) is 5.63%; for `CCC=CC#N` it is 4.11%. As to `C[C@]12CC[C@@H]3c4ccc(O)cc4CC[C@H]3[C@@H]1CC[C@@H]2OC(=O)CCC1CCCC1`, the Potency result is “inactive”. With `C=CC(=O)[O-].C=CC(=O)[O-].[Zn+2]`, the “activity change, negative = inhibition” value was 3.07%. Regarding `Nc1ncnc2c1ncn2[C@H]1CC[C@@H](CO)O1`, the Potency entry is “inactive”. Take `O=C1c2ccccc2C(=O)N1CCc1noc(-c2ccc(CN3CCCCCC3)s2)n1`: the Potency is 49.9 µM (active). As to `C1COC1`, the “activity change, negative = inhibition” value was -3.7%. In the case of `CCOC(C)=O`, the Potency result is “inactive”. Consider `O=C=Nc1cccc(C(F)(F)F)c1`, for which the “activity change, negative = inhibition” value is -19.1%. On the same count and under the same terms, next, `COc1cc(N)c(Cl)cc1C(=O)NC1CCN(CCCOc2ccc(F)cc2)CC1OC` (stereo not given): -19.2% [at 32.5 µM]. The same measure, in the same setting: next, `C=C/C(C)=C/C/C=C(\C)CCC=C(C)C`: -11%.

In the case of `C=Cc1ccc(S(=O)(=O)O)cc1`, the Potency entry is “inactive”.
